Bioassay records (PubChem BioAssay)
ALDH1A1 block = qHTS Assay for Inhibitors of Aldehyde Dehydrogenase 1 (ALDH1A1) | Purified ALDH1A1, NADH fluorescence, propionaldehyde substrate | Potency, µM (top dose mostly 75.3 µM), for the others: at the top dose activity, negative = inhibition, hits mostly inhibitors | 220,000 compounds, 7.3% hits;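 also: plate controls were no enzyme wells and a reference inhibitor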
Target sequence (P00352 whole entry, looked up): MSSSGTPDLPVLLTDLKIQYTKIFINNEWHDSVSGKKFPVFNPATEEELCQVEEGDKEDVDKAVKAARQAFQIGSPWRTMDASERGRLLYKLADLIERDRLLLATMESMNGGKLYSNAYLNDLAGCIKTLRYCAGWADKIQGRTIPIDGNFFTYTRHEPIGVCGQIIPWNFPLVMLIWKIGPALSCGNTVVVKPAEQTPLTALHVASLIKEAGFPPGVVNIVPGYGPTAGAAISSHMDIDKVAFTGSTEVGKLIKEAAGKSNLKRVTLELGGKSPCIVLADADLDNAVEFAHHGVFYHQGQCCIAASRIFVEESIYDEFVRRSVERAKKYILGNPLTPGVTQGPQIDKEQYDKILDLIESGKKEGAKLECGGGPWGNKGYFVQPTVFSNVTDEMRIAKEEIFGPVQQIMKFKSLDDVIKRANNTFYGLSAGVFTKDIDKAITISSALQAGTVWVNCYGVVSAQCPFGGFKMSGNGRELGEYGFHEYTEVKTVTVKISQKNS
HTT aggregate = qHTS Multiplex Assay to Identify Dual Action Probes in a Cell Model of Huntington: Aggregate Formation (GFP); 220,000 compounds, 1.1% hits; Potency, µM (highest dose often 46.1 µM), without a hit: top-dose activity change, negative = inhibition, usual class: inhibitors; PC12 HttQ103-GFP aggregates, Acumen cytometry, 40 h; active = well fitted curve in the direction sought with a large enough effect; inconclusive = small, poorly fitted or top-dose-only effect, or another doubt; inactive = no such curve, though single readings can be large; an effect the other way counts as inactive or inconclusive; also: % is scaled to controls: 0 for no effect and ±100 for the full control effect; nearly all actives have a fitted effect of over 60% in size
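Huntingtin Q103 exon 1–GFP aggregates in induced PC12 cells (100 nM tebufenozide) were quantified by cytometry from lysates, with compounds dosed in titration.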
HPGD inh = qHTS Assay for Inhibitors of HPGD (15-Hydroxyprostaglandin Dehydrogenase); 15-hydroxyprostaglandin dehydrogenase [NAD(+)] (Homo sapiens), P15428; purified HPGD, NADH fluorescence kinetic, PGE2 substrate; Potency, µM, for the others: at the top dose activity change, negative = inhibition, most hits filed as inhibitors; 150,000 compounds, 4.3% hits; AID 894, 2007; also: % is scaled to controls: 0 for no effect and ±100 for the full control effect
Target sequence (P15428 whole entry, looked up): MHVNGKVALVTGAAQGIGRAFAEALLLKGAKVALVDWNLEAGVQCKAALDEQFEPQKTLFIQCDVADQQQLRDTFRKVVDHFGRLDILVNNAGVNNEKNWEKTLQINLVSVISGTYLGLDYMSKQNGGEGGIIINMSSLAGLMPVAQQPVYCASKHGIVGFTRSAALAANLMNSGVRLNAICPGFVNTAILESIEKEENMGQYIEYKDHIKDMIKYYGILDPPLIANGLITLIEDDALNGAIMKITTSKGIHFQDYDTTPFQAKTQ
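20 nM HPGD preincubated 15 min at room temperature with compound in 50 mM Tris-HCl pH 8, 0.01% Tween 20. Started with 1 mM NAD+ and 30 uM prostaglandin E2; NADH fluorescence (360/450 nm) read 5 times over 30-s intervals, last minus first.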
JMJD2E inh = qHTS Assay for Inhibitors of Human Jumonji Domain Containing 2E (JMJD2E) | Lysine-specific demethylase 4E (Homo sapiens), B2RXH2 | JMJD2E catalytic domain, FDH-coupled NADH fluorescence (FDH is formaldehyde dehydrogenase) | Potency, µM (series often up to 57.1 µM), inactives show at the highest dose activity change, negative = inhibition, actives largely listed as inhibitors | 230,000 compounds, 1.6% hits | AID 2147, 2009;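 also: 0% = wells with enzyme and -100% = buffer wells without enzyme; nearly all actives have a fitted effect of over 50% in size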
HTT cytoprotect = qHTS Multiplex Assay to Identify Dual Action Probes in a Cell Model of Huntington: Cytoprotection (ATP); AID 1471, 2008; PC12 HTT-Q103 induced, cytoprotection, ATP luminescence, 40 h; Potency, µM (titrated, usually from 56.4 µM), for inactives: cytoprotection (ATP increase), hits mostly activators; 230,000 compounds, 0.14% hits; active = well fitted curve in the direction sought with a large enough effect; inconclusive = small, poorly fitted or top-dose-only effect, or another doubt; inactive = no such curve, though single readings can be large; an effect the other way counts as inactive or inconclusive; also: % of control where 0% means no effect; nearly all actives have a fitted effect of over 45% in size
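PC12 cells with ecdysone-inducible HTT exon 1 Q103-GFP, induced with 100 nM tebufenozide and co-treated with library compounds in a dose series (1536-well, 1500 cells/well). Cytoprotection read as ATP content by ATPlite luminescence.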
Lamin A splicing = qHTS Assay for Modulators of Lamin A Splicing. HeLa LMNA splicing GFP/RFP minigene ratio, 48 h. Potency, µM (titrated, usually from 46.1 µM), for inactives: at the top dose ratio change, negative = inhibition, most hits filed as inhibitors. 200,000 compounds, 0.01% hits; active = well fitted inhibition curve with a large enough effect in the signal ratio, with a control signal flat, not every such curve was filed as active; inconclusive = small, poorly fitted or top-dose-only effect, or effect the other way, or a change in a side signal; the % refers to the signal ratio; also: % is scaled to controls: 0 for no effect and ±100 for the full control effect
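S3 HeLa stable clones carrying a lamin A-EGFP splicing minigene plus DsRed2 were seeded at 600 cells/well in Opti-MEM with 2% FBS, pin-dosed and incubated 48 h at 37°C. Acumen cytometry (488 nm) gave the GFP/RFP total-intensity ratio.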
The depositor's hits bear a star; ? = inconclusive; · = no result given; ! = not active in a repeat; [ ] = dose if it differs, or a comment. A selection: hits, their analogues and other compounds. The true share with any hit is near 9.2%. Unless noted, calls follow the shape of the dose curve; as a rule, active = well fitted inhibition curve with a large enough effect (not every such curve was filed as active); inconclusive = small, poorly fitted or top-dose-only effect, or another doubt; inactive = no such curve, though single readings can be large or run the other way. Potency is read from the fitted curve at half-maximal effect.

SMILES	ALDH1A1 block	HTT aggregate	HPGD inh	JMJD2E inh	HTT cytoprotect	Lamin A splicing
CN(C)/C=C/C(=O)c1ccc(Cl)cc1	-5.9%	10.5%	17.8µM*	1.3%	-8.1%	-8.0%
S=C(Nc1ccc(Cl)cc1Cl)Nn1cnnc1	4.5%	6.3%	7.94µM*	-1.3%	13.8%[10 µM]	-11.0%
CN(C)CCCCSC(=N)N	25.1µM*!	·	2.1%	-10.1%	?	?
CC(=O)c1cccc(NC(=O)C(OC(=O)/C=C/c2ccc3c(c2)OCO3)c2ccccc2)c1 (stereo not drawn)	?	-16.2%	?	?	18.2%	-1.5%
COC(=O)c1c(-c2ccccc2)c[nH]c1C	·	22.4µM*	·	-12.0%	·	·
Cc1cc(C)n(-c2ccc([N+](=O)[O-])cc2-c2nn[nH]n2)n1	-5.4%	4.5%	·	-10.0%	12.3%	3.3%[46 µM]
Cc1cc(C)nc(-n2ncc3c2CCCC3=O)n1	0.2%	?	·	-9.0%	25.1µM*	·
Cc1cc(C)n(CCC(=O)N/N=C/c2ccc(O)cc2)n1	-6.5%	15.4%	-23.5%	-1.7%	2.0%[10 µM]	-12.0%
C=CCNc1nc2c(c(=O)n(C)c(=O)n2C)n1CC	11.4%	12.6µM*	-18.0%	2.7%	-27.5%	-1.7%
CC[C@H]1C2=C3C(CC[C@H]4C(OCc5ccc(F)cc5C(F)(F)F)OC[C@](C)([C@@H]34)N(C(=O)OC(C)(C)C)C2)C2COC(=O)OCC21 (stereo partly drawn)	-7.5%	·	-11.6%	?	-46.0%	·
Cc1ccc(CSC(N)=Nc2ccccc2)cc1C	8.7%[13.5 µM]	·	-9.5%	·	-0.5%[10 µM]	·
Cc1cc2c(nc1C)CCCCN2C[C@H](C)O/N=C\[C@@H](C)[C@H](OCc1ccccc1)C(C)C	-5.9%[13.5 µM]	·	·	·	-0.8%[10 µM]	·
CCOc1ccc(NC(=O)CN2C(=O)COc3ccc(S(=O)(=O)NC4CCCC4)cc32)cc1	·	·	·	·	·	-16.8%[46 µM]
Cc1onc(-c2c(Cl)cccc2Cl)c1C(=O)ONC(=O)c1ccccc1	?	4.8%[9.22 µM]	·	-8.9%	-2.5%[10 µM]	·
N#Cc1c(-c2c(Cl)cccc2Cl)noc1/C=C/Nc1ccc(C(=O)O)cc1	3.55µM*	-9.7%	·	?	10.8%	·
Cc1c(C#N)c(NC(=O)CCl)n(Cc2cccs2)c1C	?	20µM*	·	3.7%	-9.3%[10 µM]	?
CCCCNC(=S)NNC(=O)c1ccco1	1.4%	-4.1%	-14.2%	2.9%	-3.5%[10 µM]	-0.7%
O=C1c2ccccc2C(=O)N1CCCCN(C(=O)c1ccco1)c1ccc(Cl)cc1	7.94µM*	-6.3%	-10.2%	-1.1%	16.0%	-6.6%
N#Cc1c(N)[nH]c(=S)c(C#N)c1-c1ccccc1	28.2µM*	13.4%	-24.4%	?	-10.0%	-5.1%
COc1ccc(CNC(=O)CCCN2C(=O)c3cccnc3Oc3ccc(Cl)cc32)cc1	·	·	·	·	·	-1.1%[46 µM]
Nc1ccc(S(=O)(=O)O)cc1	31.6µM*	·	-10.1%	·	-4.7%	·
CCOC(=O)N1CCN(C(=O)c2ccc3c(=O)n(CCc4ccccc4)c(=S)[nH]c3c2)CC1	9.9%	1.4%	-12.4%	-0.8%	-36.7%	11.1%
O=C(CCN1C(=O)C2CCCCC2C1=O)Nc1ccc(F)c(F)c1F (stereo not drawn)	10µM*	-1.0%	·	-0.2%	-32.8%	·
CCOC(=O)C1=C(c2ccccc2)NC(=O)NC1c1cc(Br)c(O)c(OC)c1 (stereo not drawn)	22.4µM*	19.5%	·	16.0%	·	·
O=C(Nc1nccs1)c1ccc(-c2ccc(F)cc2)o1	22.4µM*	-13.2%	·	-4.1%	-161.6%	·
SMILES	ALDH1A1 block	HTT aggregate	HPGD inh	JMJD2E inh	HTT cytoprotect	Lamin A splicing
C=CCN1C(=O)C(O)(CC(=O)c2c(C)n[nH]c2C)c2cc(Br)ccc21 (stereo not drawn)	?	7.6%	1.3%	2.3%	-7.2%	2.4%
COc1cccc(/C=N/NC(=O)CNC(=O)COc2cccc(C)c2)c1O	·	-10.0%[9.22 µM]	·	2.82µM*	-14.3%[10 µM]	·
COc1ccc(N2C(=O)CCC(C(=O)NCCCN3CCC(C)CC3)C2c2ccc(OC)c(OC)c2)cc1 (stereo not drawn)	-3.7%	2.0%	·	3.1%	-40.6%	·
CN(C)S(=O)(=O)c1ccc(Cl)c(NC(=O)COC(=O)CCSc2ccccc2)c1	25.1µM*	0.3%	-0.6%	-3.4%	0.1%[1.9 µM]	-13.6%
CC(=O)c1ccc(-n2nnnc2SCC(=O)N2CCc3ccccc3C2)cc1	?	-11.1%	-14.2%	-4.5%	-15.7%[1.9 µM]	?
O=C(c1ccc2c(c1)OCO2)C1CCCN(C(=O)c2cnn(Cc3ccccc3)c2)C1 (stereo not drawn)	25.1µM*	5.0%[9.22 µM]	·	-18.3%	-17.2%[10 µM]	?
CCN1CCC(O)([C@H](C(=O)O)c2ccccc2)CC1	-15.2%[13.5 µM]	·	0.6%	·	-6.3%[10 µM]	·
Cc1ccc(-c2ccc(NC(=O)C3C4C=CC(C4)C3C(=O)O)cc2)o1 (stereo not drawn)	?	-14.6%	20µM*	?	-16.4%	1.8%
COc1ccc(NC(=O)CN2CCOCC2)cc1	?	-1.1%	-13.4%	?	3.5%	0.3%
NNC(=O)c1csc(-c2ccc(C(F)(F)F)cc2Cl)n1	·	-4.7%[9.22 µM]	·	3.7%	17.8%[10 µM]	·
CCCOc1ccc(NC(=O)c2c(-c3ccccc3)noc2C)cc1	-5.2%	-5.5%	-0.5%	-4.4%	-0.7%	6.5%
Nc1cc(-c2ccncc2)c[nH]c1=O	11.2µM*	?	?	1.12µM*	-27.1%	?
Cc1cc(N2C(=O)C3CC=CC(C)C3C2=O)no1 (stereo not drawn)	-10.1%	-10.0%	-10.9%	9.2%	14.9%[10 µM]	-1.1%
COC(=O)c1[nH]c2ccc(C)cc2c1NC(=O)CN1CCN(c2ccc(F)cc2)CC1	?	-27.0%	?	?	1.58µM*	?
Nc1ncn([C@@H]2O[C@@H](CO)[C@@H](O)[C@H]2O)c(=O)n1	·	·	·	·	-20.5%[1.9 µM]	·
S=C(NN=C(C1CC1)C1CC1)Nc1ccccc1	25.1µM*	3.6%	-7.6%	-2.6%	-29.3%[10 µM]	-9.5%
O=C(OCc1nnc(-c2ccccc2)o1)c1ccc(S(=O)(=O)NCc2ccco2)cc1	15.5%	1.8%	11.2µM*	-0.3%	-15.7%[10 µM]	-8.4%
CC12CN3CC(C)(CN(C1)C3c1ccccc1F)C2 (stereo not drawn)	11.9%	7.2%[9.22 µM]	·	2.9%	30.6%[10 µM]	·
C=CCC1(c2ccccc2)Oc2ccccc2-c2nc3cc(Cl)c(Cl)cc3nc21 (stereo not drawn)	-4.0%[13.5 µM]	·	·	·	-5.2%[10 µM]	·
